Experimental data reported in ChEMBL document CHEMBL1157539, “Thousands of chemical starting points for antimalarial lead identification” (Nature, 2010).

Experiments:
Assay type in all cases: functional
Plasmodium falciparum [1] = experiment: GSK_TCMDC: Inhibition of Plasmodium falciparum 3D7 in whole red blood cells, using parasite LDH activity as an index of growth. Test compounds present at 2uM
Plasmodium falciparum [2] = experiment: GSK_TCMDC: Inhibition of Plasmodium falciparum Dd2 in whole red blood cells, using parasite LDH activity as an index of growth. Test compounds present at 2uM
HepG2 = experiment: GSK_TCMDC: Percent inhibition of human HepG2 cell line. Test compounds present at 10uM.

Structure (SMILES) | Inhibition (Plasmodium falciparum [1]) | Inhibition (Plasmodium falciparum [2]) | Inhibition (HepG2)
COc1ccc(CNc2ccnc(-n3cnc4cc(C)c(C)cc43)n2)cc1Cl.O=C(O)C(F)(F)F | 100% | 100% | 6%
COc1cc2nc(Nc3ccc4c(cnn4Cc4ccccc4)c3)nc(Nc3ccc4c(cnn4Cc4ccccc4)c3)c2cc1OC | 99% | 100% | 4%
CCN(CC)CCCN(C(=O)Nc1ccc(C#N)cc1)c1nc(-c2ccc(F)cc2)cs1 | 99% | 68% | 36%
N#Cc1ccc(N2CCN(Cc3cccc(-c4cccc(-c5nc6cc(F)ccc6[nH]5)c4)c3)CC2)nc1.O=C(O)C(F)(F)F | 90% | 52% | 26%
CCn1cc(C=C2Oc3c(ccc(O)c3CN3CCCCC3)C2=O)c2ccccc21 | 100% | 99% | 0%
Clc1ccc(CNC2CCN(CC3CCCCC3)CC2)cc1.O=C(O)C(F)(F)F | 92% | 15% | 12%
Cl.c1ccc(C(c2cccs2)N2CCN(Cc3ccc(OCCCN4CCCCC4)cc3)CC2)cc1 (stereo unspecified) | 91% | 14% | 41%
CN(C)c1ccc(CN2CCC(CNC(=O)c3cc(-c4cccc(C(F)(F)F)c4)cs3)C2)cc1.O=C(O)C(F)(F)F (stereo unspecified) | 96% | 34% | 39%
CC(=O)NCCNCc1cccc(C(=O)NCc2cccc(C(F)(F)F)c2)c1 | 95% | 0% | 1%
Cc1cccc2nc(-c3ccc(-c4ccc(CNCC5CCCO5)cc4)s3)[nH]c12.O=C(O)C(F)(F)F (stereo unspecified) | 100% | 96% | 11%
CCCCCCC(C)c1cc(OCCN(CC)CC)c2c(c1)OC(C)(C)C=C2c1ccncc1.Cl (stereo unspecified) | 90% | 71% | 14%
O=C(/C=C/c1ccc(Cl)c(Cl)c1)N1CCN(C(=O)Nc2ccc(F)c(Cl)c2)CC1 | 97% | 87% | 19%
Cc1ccccc1C1CCN(c2ncc(C(=O)NC3CC3)cc2Cl)CC1.O=C(O)C(F)(F)F | 96% | 96% | 22%
O=C(CCn1c2ccccc2c2ccccc21)NN=Cc1ccco1 | 96% | 0% | 6%
Cn1cncc1CCN(Cc1ccc(-c2ccc(C(F)(F)F)cc2)cc1)C(=O)Cn1c(SCc2cccc(F)c2F)cc(=O)c2ccccc21 | 99% | 90% | 24%
O=C(Nc1ccc(C(F)(F)F)cc1)c1cccc(S(=O)(=O)NC2CCN(CC3CCCCC3)CC2)c1.O=C(O)C(F)(F)F | 99% | 12% | 18%
O=C(Nc1ccc(-c2oc(C(=O)NCCc3cccc(Cl)c3)cc2-c2ccncc2)cc1)Nc1cccc(Cl)c1.O=C(O)C(F)(F)F | 99% | 84% | 13%
CCOc1cc2ncnc(Nc3cc(Cl)c(Cl)c(Cl)c3)c2cc1OCC.Cl | 100% | 98% | 11%
CCOC(=O)N1NC(=O)N(c2ccccc2)C1(c1ccccc1)c1ccccc1 | 96% | 82% | 5%

Structure (SMILES) | Inhibition (Plasmodium falciparum [1]) | Inhibition (Plasmodium falciparum [2]) | Inhibition (HepG2)
CCCC(C)NC(=O)C(N)Cc1cccc(I)c1.O=C(O)C(F)(F)F (stereo unspecified) | 95% | 65% | 11%
Cn1cncc1-c1cc2c(Nc3ccc(OCc4ccccc4)cc3)ncnc2cn1 | 99% | 75% | 0%
COc1cc(CN2CCC(C(=O)Nc3ccc(-c4cccc(C)c4)cc3)CC2)ccc1O | 100% | 85% | 25%
O=C(O)C(F)(F)F.c1ccc(CNCc2ccc(-c3ccc(-c4nc5ccccc5[nH]4)cc3)cc2)cc1 | 100% | 93% | 32%
COc1cc2nc(N3CCC(CNC(=O)c4cccc5cc[nH]c45)CC3)nc(N)c2cc1OC | 98% | 24% | 33%
O=C(NCCN1CCCC1)c1ccc(-c2ccc(-c3nc4cc(C(F)(F)F)ccc4[nH]3)s2)cc1 | 97% | 65% | 31%
CCN(CC)CCCN(CCCN(CC)CC)c1cc(C)nc(Nc2ccc3cc(Br)ccc3c2)n1.Cl | 100% | 73% | 12%
COc1ccc(-c2ccc(NC(=O)c3cccc(Cl)c3)cc2)cc1CN1CCCC1.O=C(O)C(F)(F)F | 100% | 84% | 35%
COc1cc(NC(=O)NC(CCN2CCC3(CCc4ccccc43)CC2)c2ccc(Cl)c(Cl)c2)cc(OC)c1OC (stereo unspecified) | 90% | 66% | 66%
CS(=O)(=O)O.c1ccc2c(CNCCCCCCNCc3c(OCC4CC4)ccc4ccccc34)c(OCC3CC3)ccc2c1 | 93% | 97% | 100%
CCCCn1c(Sc2ccc(C#N)c([N+](=O)[O-])c2)nnc1-c1cccc(Cl)c1 | 96% | 87% | 30%
Cc1cccc2nc(-c3ccc(-c4cccc(NC(=O)Nc5ccc6c(c5)OCO6)c4)cc3)[nH]c12 | 100% | 39% | 28%
CN1CCCN(Cc2cccc(-c3ccc(NC(=O)c4cccc(Cl)c4)cc3)c2)CC1.O=C(O)C(F)(F)F | 90% | 10% | 34%
Clc1ccc(/N=C(/NCCCCCCCN/C(=N\c2ccc(Cl)cc2)Nc2ccc(Cl)cc2)Nc2ccc(Cl)cc2)cc1 | 100% | 99% | 100%
COc1ccc2nccc([C@@H](O)CN3CCC(NC/C=C/c4cccnc4)CC3)c2c1.CS(=O)(=O)O | 100% | 19% | 0%
CC(CN(C)C)C(=O)Nc1ccc(-c2ccc(-c3nc4ccccc4[nH]3)s2)cc1 (stereo unspecified) | 100% | 86% | 14%
C=CCOC(=O)N1CCC(CNCc2cccc(-c3ccc(-c4nc5cccc(C)c5[nH]4)s3)c2)C1.O=C(O)C(F)(F)F (stereo unspecified) | 100% | 82% | 11%
CCc1sc(-c2ccc(C(C)(C)C)cc2)nc1C(=O)NCCCN1CCCC1=O | 84% | 69% | 0%
Cc1ccc(-c2ccc(Cl)cc2Oc2cnc(N)nc2N)o1 | 100% | 3% | 15%

Structure (SMILES) | Inhibition (Plasmodium falciparum [1]) | Inhibition (Plasmodium falciparum [2]) | Inhibition (HepG2)
CCOC(=O)c1c(C)noc1Nc1cccc(C)c1C | 98% | 0% | 8%
Nc1nc2c(cnn2CCCCCCCP(=O)(O)O)c(=O)[nH]1 | 94% | 91% | 0%
O=C(c1cc(C(=O)NC2CCCCC2)c(=O)n(C2CCCCC2)c1)c1cc(F)ccc1O | 99% | 98% | 22%
Cc1nc(-c2ccc(-c3ccc(NC(=O)c4coc5ccc(N6CC(C)N(C)C(C)C6)cc45)cc3)c(C)c2)no1.Cl (stereo unspecified) | 96% | 46% | 21%
CN(C)CC(O)C(O)(c1ccccc1)c1ccc(F)cc1.Cl (stereo unspecified) | 93% | 10% | 0%
CCn1c(-c2nonc2N)nc2c(-c3cccc(NC(=O)Nc4ccc(C(F)(F)F)cc4)c3)ncc(OCCCN)c21.O=C(O)C(F)(F)F | 94% | 63% | 36%
Cc1cc(C(=O)Nc2ccc3c(c2)CCN3C2CCN(Cc3cc(F)cc(F)c3F)C2)no1 (stereo unspecified) | 95% | 96% | 0%
O=C(/C=C/c1ccc(I)cc1)NCCCCCN1CCC(c2c[nH]c3ccc(O)cc23)CC1 | 97% | 1% | 14%
CCNc1cc(C(=O)N[C@@H](Cc2ccccc2)[C@H](O)CNCCc2cccc(C(F)(F)F)c2)cc(N2CCCC2=O)c1.O=CO | 96% | 93% | 7%
COc1ccc(NC(=O)[C@H](CC(C)C)Nc2ccnc(Nc3ccccc3)n2)cc1.O=C(O)C(F)(F)F | 92% | 32% | 0%
CC(=O)Nc1ncc(C(=O)Nc2cccc(-c3cccc(-c4nc5cc(C(F)(F)F)ccc5[nH]4)c3)c2)s1 | 100% | 99% | 76%
O=C(NCC1CCN(Cc2cccc(C(F)(F)F)c2)C1)c1cc(-c2cccc(F)c2)cs1.O=C(O)C(F)(F)F (stereo unspecified) | 87% | 5% | 19%
COc1ccc(-c2cc3nc4c(c(NCCCn5ccnc5)n3n2)CCCC4)cc1 | 95% | 74% | 5%
CC(CNC(=O)c1cc2c(Cl)cc(Cl)cc2[nH]1)CNc1cc(=O)c2ccccc2[nH]1.O=C(O)C(F)(F)F (stereo unspecified) | 97% | 11% | 11%
COc1ccc(NC(=O)c2csc(-c3cc(NC(=O)c4ccnc(N5CCCC5)c4)ccc3C)c2)cc1N1CCN(C)CC1.O=C(O)C(F)(F)F | 100% | 80% | 4%
O=C(NC1CC1)c1ccc(N2CCC(c3ccccc3)CC2)nc1.O=C(O)C(F)(F)F | 93% | 92% | 16%
NC1CCN(c2cnn(Cc3cccc(NC(=O)Nc4ccc(-c5ccccc5)cc4)c3)c(=O)c2Cl)CC1.O=C(O)C(F)(F)F | 89% | 11% | 5%
Cc1[nH]c(/C=C2\C(=O)Nc3ccc(S(=O)(=O)Cc4c(Cl)cccc4Cl)cc32)c(C)c1C(=O)N1CCC[C@@H]1CN1CCCC1 [PHA-665752] | 85% | 92% | 33%
Cl.c1ccc2nc(NCCCCCCCCNc3ccc4ccccc4n3)ccc2c1 | 100% | 37% | 52%
